Compound activity: PubChem, several laboratories
TWEAK-Fn14 inh: inhibitors of TWEAK-Fn14 signaling, primary screen, luciferase reporter cells, uHTS | 2% of 360,000 active | AID 1159606, 2016 | inhibition, % at 10 µM | TWEAK-stimulated Fn14 reporter cells, luciferase luminescence, 8 h; in the data active = inhibition above about 50%
LGR2 antag: inhibitors of bursicon-induced LGR2 CRE-luciferase signal, primary screen, cell-based, HEK293, CRE-luciferase reporter, bursicon stimulation. inhibition, % at 9.99 µM. bursicon-stimulated, 4 h. AID 720647, 2013. Drosophila bursicon receptor LGR2 (rickets). 0.35% of 380,000 active;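 active = drop in luminescence signal, shown as inhibition above about 50% in the replicate tests, limit read from the data, passing the limit was not always enough; inconclusive = probably only some replicates passing the limit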;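 also: agonist challenge used bursicon conditioned medium at about half maximal strength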
HSP90 refold inh: HSP90 inhibitors, primary screen, cell lysate, luminescence; Heat shock protein HSP 90 (rabbit reticulocyte lysate; luciferase refolding); Rabbit reticulocyte lysate, luciferase refolding luminescence, 3 h; inhibition, % at 5.6 µM; 0.91% of 290,000 active;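 active = inhibition above the screen-wide mean plus 3 SD, computed separately per campaign, cut at about 16% in these data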;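 also: 0% = DMSO wells and 100% = 60 µM geldanamycin wells; inhibitors lower the luminescence because luciferase stays unfolded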
TROY NFkB inh: inhibitors of TROY-driven NF-kB signaling, primary screen, Q293 LMP1-TROYcd cells, NF-kB luciferase, uHTS. 0.98% of 360,000 active. AID 1347056, 2019. Q293 LMP1-TROYcd NF-kB luciferase reporter, 4 h. inhibition, % at 10 µM;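 active = compounds whose plate-normalised and pattern-corrected inhibition of the luciferase reporter signal at the single screening dose is 50% or more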
Active calls of the source: *; u = inconclusive; x = no result given. Most compounds without a hit are left out; they make up all but 2.2% or so of the library.

SMILES	TWEAK-Fn14 inh	LGR2 antag	HSP90 refold inh	TROY NFkB inh
CCOc1ccc(C=NNC(=O)c2ccc(-n3cnnn3)cc2)cc1	56*	28	x	13
O=Nc1ccc(NO)c2ccccc12	71*	-18	x	36
CC(=NC1CC1)c1c(-c2ccccc2)[nH]n(-c2nc3ccccc3s2)c1=O	42	x	5	-7
O=[N+]([O-])c1ccc(/C=N/NC(=S)Nc2ccccc2F)o1	-3	-35	6	-45
O=C(C[C@@H]1C[C@@H]2c3cc(NC(=O)CC4CC4)ccc3O[C@@H]2[C@@H](CO)O1)NCc1ccc2c(c1)OCO2	x	2	x	x
CCOC(=O)Cc1csc(NC(=S)NC(=O)c2ccccc2)n1	-20	9	4	10
CC(=O)c1sc(NC(=O)c2ccc(C)c(C)c2)nc1C	1	-4	9	-43
O=c1c2ccccc2cnn1-c1nc2ccccc2[nH]1	97*	100*	92*	89*
C[C@H](CO)N1C[C@H](C)[C@H](CN(C)S(=O)(=O)c2ccc(F)cc2)OCCCC[C@H](C)Oc2ccc(NC(=O)c3ccccc3)cc2C1=O	x	17	x	x
COc1cccc(CN2CCCCN3[C@H](C2)[C@H](c2ccc(-c4cccnc4)cc2)[C@@H]3CO)c1	x	-9	x	x
CN(Cc1cn(C)nc1-c1ccc(Oc2ccccc2)cc1)Cc1cnc2ccccn12	77*	4	0	44
O=C(CSc1nnc(-c2ccccc2)o1)Nc1ccccc1F	57*	24	15	-4
O=C(CC1C[C@H](C(=O)N2CCOCC2)[C@@]2(CCC3CCCC3)c3[nH]c4ccccc4c3CCN2C1=O)NCC12CC3CC(CC(C3)C1)C2 (stereo partly specified)	50*	20	x	3
COc1ccc(Cn2c(=O)[nH]c3cc(C(=O)N4CCN(c5ccccc5OC)CC4)ccc3c2=O)cc1	53*	x	-3	31
NCCOc1ccccc1-c1ccccc1	25	x	-1	0
O=c1c2c(nc3cc(-c4ccccc4Cl)[nH]n13)CCS2	63*	-56	-2	-2
O=C(C[C@@H]1C[C@@H]2c3cc(NS(=O)(=O)c4ccc(F)cc4)ccc3O[C@@H]2[C@H](CO)O1)NCc1ccncc1	x	-1	x	x
O=S(=O)(Nc1ccc(Br)cc1)c1cccc2nonc12	24	9	1	-24
O=C(Nc1ccc2c(c1)[C@H]1C[C@H](CC(=O)N3CCc4ccccc4C3)O[C@H](CO)[C@H]1O2)NC1CCCC1	x	-13	x	x
Cc1nc2ccc(F)cc2cc1C(=O)Nc1ccc(Cl)c(Cl)c1	51*	3	-1	-7
CC1CC(=O)c2c(cc3c(-c4c(O)cc(O)c5c(O)c6c(cc45)OC(C)CC6=O)c(O)cc(O)c3c2O)O1 (stereo unspecified)	78*	x	3	1
Cc1noc(C)c1NC(=O)Nc1ccc2c(c1)C(=O)N([C@@H](C)CO)C[C@H](C)[C@@H](CN(C)S(=O)(=O)c1ccccc1)OCCCC[C@H](C)O2	x	7	x	x
N/C(=N\OC(=O)c1ccc(Cl)c(Cl)c1)c1ccccn1	80*	68*	-1	39
N=P(N1CCOCC1)(N1CCOCC1)C12CC3CC(CC(C3)C1)C2	81*	x	0	x
Cn1c(CC(=O)Nc2ccccc2Cl)nnc1SCC(=O)NC1=NCCS1	-1	36	-1	2
SMILES	TWEAK-Fn14 inh	LGR2 antag	HSP90 refold inh	TROY NFkB inh
Cc1cc(Cl)c(S(=O)(=O)Nc2ccc3c(c2)OCCO3)cc1OCC(=O)NC1CCCCC1	56*	x	2	59*
CC1CN(C(=O)CCC(=O)NCc2ccccc2)c2cc(Cl)ccc2O1 (stereo unspecified)	20	-12	67*	-3
C[C@@H]1CN([C@@H](C)CO)C(=O)c2cc(-c3cccc(C#N)c3)cnc2O[C@@H]1CN(C)C(=O)c1cnccn1	x	-28	x	x
Cc1ccc(S(=O)(=O)Nc2ccc3c(c2)C(=O)N([C@H](C)CO)C[C@@H](C)[C@@H](CN(C)Cc2ccc(C(=O)O)cc2)OCCCC[C@@H](C)O3)cc1	x	-23	x	x
COCC(=O)Nc1ccc2c(c1)OC[C@H](C)N(Cc1cc(F)ccc1F)C[C@@H](C)[C@H](OC)CN(C)C2=O	x	-2	x	x
COc1ccc(C(=O)n2cnc3ccccc32)cc1Br	11	-5	x	-9
COc1ccc(C(=O)NC(=S)Nc2ccc3c(c2)Cc2ccccc2-3)cc1	15	x	5	52*
CC(C1CC1)N(Cc1ccccc1)C(=S)Nc1ccccc1Cl (stereo unspecified)	7	-16	4	86*
Cc1cc(Cl)ccc1OC(C)C(=O)N1CCCN(C(=O)C(C)Oc2ccc(Cl)cc2C)CC1 (stereo unspecified)	63*	x	-5	39
Clc1ccc(C2=Nn3c(nnc3-c3n[nH]c4c3CCC4)SC2)cc1	55*	x	-1	18
C/C(=N\NC(=O)c1ccc2c(c1)OCCO2)c1ccccc1	70*	-45	-2	-37
CC(C)C#Cc1ccc([C@H]2[C@H](CO)N3C(=O)CN(C(=O)Cc4ccccc4)C[C@@H]23)cc1	x	3	x	x
COc1ccc(Cc2c(C(C)(C)C)nc3ccc(Br)cn23)c(C)c1	2	x	x	93*
COC(=O)CCCC(=O)NC1CCCN(C2Cc3ccccc3C2)C1 (stereo unspecified)	-10	-13	-4	5
COc1cc2[nH]c3c(N4CCN(c5ccccn5)CC4)ncnc3c2cc1OC	73*	x	0	38
Cc1ccc(C(=O)c2coc3ccc(O)cc23)cc1	56*	-8	9	-15
Cc1cc(C)c2ccc(N)nc2c1O	69*	x	-2	9
O=C(CSc1nnc2nnc3ccccc3n12)N1CCOCC1	64*	-14	1	68*
COc1ccc(NC(=O)/C(C#N)=C/c2cc(C)n(-c3ccc(N4CCOCC4)c([N+](=O)[O-])c3)c2C)cc1	79*	-9	-3	38
CCCC(=O)Nc1ccc2c(c1)C(=O)N(C)[C@H]1CC[C@@H](CC(=O)NCC3CC3)O[C@@H]1CO2	x	-9	x	x
O=C(C[C@H]1C=C[C@H](NC(=O)c2ccc3c(c2)OCO3)[C@H](CO)O1)NCc1ccc(F)cc1	x	14	x	x
C[C@@H]1CN([C@@H](C)CO)C(=O)Cc2cc(NC(=O)Cn3cnnn3)ccc2O[C@H]1CN(C)Cc1ccc(-c2ccccc2)cc1	x	-20	x	x
CCN1[C@H](C(=O)NC2CCCC2)[C@@H](CO)[C@@H]2Cn3c(ccc(-c4ccccc4F)c3=O)[C@@H]21	x	-6	x	x
O=C(CNC(=O)c1cccs1)c1ccc(Br)cc1	55*	-15	-1	-7
CCOC(=O)CSc1nc2sc3c(c2c(=O)n1-c1ccccc1)CCN(C)C3	-11	0	-3	0
O=C(c1ccncc1)N1N=C(c2ccc(Br)cc2)CC1c1ccccc1O (stereo unspecified)	11	17	1	12
CCOc1ccc(C(=O)N2CCCC2)cc1	12	-1	-1	-11
Cc1ccc(C(=O)N2CCSCC2)cc1	-14	14	17*	0
